The record followed here is PMC5540273 (PLoS ONE, 2017).

Among the test systems are CSF1R-autoinhibited; CSF1R; CSK; CSNK1A1L; CSNK1A1; CSNK1D; CSNK1E; CSNK1G1; CSNK1G2; CSNK1G3; CSNK2A1; CSNK2A2; DAPK1; DAPK2; DAPK3; DDR1.
Holding throughout (details): concentration: 1 μM, replicates: in singlicate; n = 1
Another assay deals with T1, CTK.
T1 construct: gene MATK

In the next assay the test system is T2, DCAMKL1.
T2 construct: gene DCLK1

The test system of a further assay is T3, DCAMKL2.
T3 construct: gene DCLK2

The test system of a further assay is T4, DCAMKL3.
T4 construct: gene DCLK3
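Further: KINOMEscan kinase panel screen.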

In the case of `CCn1c(-c2ccncc2)nc2cnccc21` [SB-735216], the “%Inh” value stood at 47% in the assay on CSF1R-autoinhibited; 2% in the assay with CSF1R; 0% with CSK; 10% in the assay with CSNK1A1L; 22% in the assay with CSNK1A1; 8% with CSNK1D. For the same compound, the “%Inh” value was found to be 0% in the assay on CSNK1E; 6% in the assay on CSNK1G1; 0% with CSNK1G2; 4% in the assay with CSNK1G3; 18% with CSNK2A1; 0% in the assay with CSNK2A2. Moreover, the “%Inh” value in the assay on CTK is reported as 11%; in the assay on DAPK1 it was 1%; in the assay with DAPK2 it was 0%; with DAPK3 it was 0%; in the assay on DCAMKL1 it was 8%; in the assay on DCAMKL2 it was 0%. Further, the “%Inh” value in the assay on DCAMKL3 and in the assay on DDR1 was 0% in each case.

Regarding `Oc1ccc2ncnc(Nc3ccc(OCc4ccccc4)cc3)c2c1` [GI262866], the “%Inh” value with CSF1R-autoinhibited worked out at 0%; in the assay with CSF1R, 2%; with CSK, 0%; with CSNK1A1L, 0%; with CSNK1A1, 8%; in the assay on CSNK1D, 4%. For the same compound, the “%Inh” value in the assay with CSNK1E is 30%; with CSNK1G1 it was 0%; in the assay with CSNK1G2, 17%; in the assay on CSNK1G3 it was 38%; in the assay with CSNK2A1, 26%; in the assay on CSNK2A2, 10%. Moreover, the “%Inh” value with CTK came out at 3%; in the assay on DAPK1 it was 0%; in the assay with DAPK2, 0%; in the assay with DAPK3 it was 0%; with DCAMKL1, 0%; in the assay on DCAMKL2, 0%. The figures for the “%Inh” value with DCAMKL3 and in the assay with DDR1 were 0% and 7%, respectively.

For `COc1ccc(Nc2nccc(N3CCC(NC(=O)c4cccc(NC(C)=O)c4)C3)n2)cc1` (centres unmarked) [GSK1379732], the “%Inh” value in the assay with CSF1R-autoinhibited turned out to be 49%; with CSF1R, 1%; in the assay with CSK, 0%; with CSNK1A1L, 7%; in the assay with CSNK1A1, 0%; in the assay with CSNK1D, 13%. Further, the “%Inh” value is given as 16% in the assay with CSNK1E; 9% in the assay with CSNK1G1; 0% in the assay with CSNK1G2; 24% with CSNK1G3; 0% in the assay on CSNK2A1; 1% in the assay with CSNK2A2. The “%Inh” value in the assay with CTK is 0%; in the assay with DAPK1 it was 0%; with DAPK2 it was 13%; in the assay with DAPK3 it was 18%; with DCAMKL1 it was 0%; in the assay on DCAMKL2, 0%. Further, the “%Inh” value worked out at 7% in the assay on DCAMKL3 and 0% in the assay with DDR1.

As to `Cc1ccc(NC(=O)c2cccc(C#N)c2)cc1-c1ccc(C(=O)Nc2ccncc2)cc1` [GSK1398463], the “%Inh” value worked out at 0% with CSF1R-autoinhibited; 98.3% with CSF1R; 0% in the assay with CSK; 15% in the assay on CSNK1A1L; 0% with CSNK1A1; 19% with CSNK1D. Besides, the “%Inh” value in the assay with CSNK1E stood at 29%; with CSNK1G1 it was 23%; in the assay with CSNK1G2, 1%; in the assay with CSNK1G3, 41%; in the assay on CSNK2A1, 0%; with CSNK2A2, 9%. The “%Inh” value in the assay on CTK was 19%; in the assay on DAPK1, 0%; in the assay with DAPK2, 0%; in the assay with DAPK3 it was 6%; with DCAMKL1 it was 19%; with DCAMKL2 it was 15%. For the same compound, the “%Inh” value was 0% with DCAMKL3 and 100% in the assay with DDR1.

For `CS(=O)(=O)CCNCc1nc(-c2ccc3ncnc(Nc4ccc(OCc5cccc(F)c5)c(Cl)c4)c3c2)cs1.Cl` [GW583340], the “%Inh” value in the assay on CSF1R-autoinhibited is 0%; in the assay with CSF1R, 8%; in the assay with CSK, 12%; in the assay with CSNK1A1L, 0%; with CSNK1A1, 0%; in the assay with CSNK1D, 4%. Further, the “%Inh” value in the assay on CSNK1E worked out at 45%; in the assay on CSNK1G1, 17%; in the assay with CSNK1G2, 0%; in the assay with CSNK1G3 it was 24%; with CSNK2A1, 2%; in the assay with CSNK2A2, 17%. Besides, the “%Inh” value was found to be 0% in the assay on CTK; 25% in the assay with DAPK1; 0% with DAPK2; 6% in the assay on DAPK3; 16% in the assay on DCAMKL1; 0% in the assay on DCAMKL2. Also, the “%Inh” value is 0% in the assay with DCAMKL3 and 4% in the assay with DDR1.

On to `O=c1cc(N2CCOCC2)nc2n(Cc3cccc(Cl)c3)ccn12` [GSK2296823], for which the “%Inh” value in the assay on CSF1R-autoinhibited came to 0%; with CSF1R, 1%; with CSK it was 0%; in the assay with CSNK1A1L it was 12%; in the assay with CSNK1A1, 42%; in the assay on CSNK1D, 19%. Moreover, the “%Inh” value in the assay with CSNK1E was 34%; in the assay on CSNK1G1, 10%; in the assay with CSNK1G2, 0%; in the assay with CSNK1G3, 23%; in the assay on CSNK2A1, 0%; in the assay with CSNK2A2 it was 0%. The “%Inh” value with CTK turned out to be 22%; with DAPK1, 0%; in the assay with DAPK2, 0%; in the assay on DAPK3 it was 7%; in the assay with DCAMKL1 it was 17%; with DCAMKL2, 12%. In addition, the “%Inh” value was 0% in the assay with DCAMKL3 and 21% in the assay on DDR1.

As to `C[C@H]1CC[C@@H](C(=O)Nc2ccccc2)CN1c1cc(-c2ccc3c(N)n[nH]c3c2)nc(N)n1` [GSK2283293], the “%Inh” value came to 26% in the assay on CSF1R-autoinhibited; 0% in the assay with CSF1R; 0% with CSK; 16% in the assay with CSNK1A1L; 0% with CSNK1A1; 0% in the assay on CSNK1D. Also, the “%Inh” value was 7% in the assay on CSNK1E; 7% in the assay with CSNK1G1; 0% in the assay on CSNK1G2; 7% with CSNK1G3; 12% in the assay on CSNK2A1; 0% with CSNK2A2. In addition, the “%Inh” value with CTK is recorded as 0%; in the assay with DAPK1, 7%; with DAPK2 it was 0%; in the assay with DAPK3 it was 0%; in the assay with DCAMKL1, 23%; with DCAMKL2, 0%. The “%Inh” value in the assay with DCAMKL3 turned out to be 8%; with DDR1 it was 0%.

As for `Nc1nc(-c2ccccn2)c(-c2ccnc3ccccc23)s1` [GW548057], the “%Inh” value with CSF1R-autoinhibited was found to be 58%; in the assay on CSF1R, 19%; with CSK, 3%; in the assay on CSNK1A1L, 38%; in the assay on CSNK1A1 it was 89%; in the assay with CSNK1D, 83%. Further, the “%Inh” value in the assay on CSNK1E is given as 79%; in the assay on CSNK1G1, 11%; with CSNK1G2, 0%; with CSNK1G3 it was 27%; in the assay with CSNK2A1 it was 0%; in the assay on CSNK2A2, 17%. Further, the “%Inh” value is 0% in the assay with CTK; 11% with DAPK1; 13% in the assay with DAPK2; 31% in the assay with DAPK3; 23% with DCAMKL1; 11% in the assay on DCAMKL2. Moreover, the “%Inh” value is 6% in the assay with DCAMKL3 and 0% in the assay with DDR1.

In the case of `CCCc1ccc(S(=O)(=O)NC2CCN(c3ccnc(Nc4ccc(OC)cc4)n3)C2)cc1` (centres unmarked) [GSK1379737], the “%Inh” value in the assay on CSF1R-autoinhibited came out at 23%; in the assay with CSF1R it was 10%; in the assay on CSK it was 0%; with CSNK1A1L it was 7%; in the assay with CSNK1A1, 0%; in the assay on CSNK1D, 14%. Further, the “%Inh” value is 19% in the assay with CSNK1E; 0% in the assay with CSNK1G1; 0% in the assay with CSNK1G2; 21% in the assay with CSNK1G3; 0% in the assay with CSNK2A1; 0% in the assay on CSNK2A2. Also, the “%Inh” value with CTK stood at 0%; in the assay on DAPK1 it was 0%; in the assay on DAPK2, 0%; in the assay on DAPK3, 14%; in the assay with DCAMKL1, 7%; in the assay with DCAMKL2, 0%. Moreover, the “%Inh” value was 0% in the assay on DCAMKL3 and 15% in the assay on DDR1.

With `Cc1cccc(-c2nc(Nc3ccc4[nH]nnc4c3)c3ccccc3n2)n1` [GW867587], the “%Inh” value in the assay with CSF1R-autoinhibited worked out at 0%; in the assay on CSF1R, 0%; with CSK it was 0%; in the assay with CSNK1A1L it was 0%; in the assay with CSNK1A1, 0%; in the assay with CSNK1D it was 4%. Besides, the “%Inh” value in the assay on CSNK1E stood at 0%; in the assay with CSNK1G1, 0%; in the assay with CSNK1G2, 0%; in the assay with CSNK1G3 it was 0%; in the assay on CSNK2A1, 80%; with CSNK2A2, 45%. Further, the “%Inh” value with CTK worked out at 10%; in the assay with DAPK1, 0%; in the assay with DAPK2 it was 0%; in the assay with DAPK3, 0%; in the assay with DCAMKL1, 0%; in the assay on DCAMKL2, 0%. In addition, the “%Inh” value with DCAMKL3 and with DDR1 was 0% in each case.
